# Source: the antibiotic and cytotoxicity screens of Wong et al. (2023)
# Among all 39,000 compounds or so, about 1,500 (3.8%) were called active. The entries come from a sample that favours actives as a whole.
# Tested on: HSkMC (human skeletal muscle cells)
# Assay: cytotoxicity call (relative viability < 0.9)
# Settings: 10 µM
row,Compound,cytotoxicity call
1,C[C@H]1CCCCO[C@H](CN(C)C(=O)Nc2ccc3c(c2)OCO3)[C@@H](C)CN([C@@H](C)CO)C(=O)c2cc(NC(=O)CCC(F)(F)F)ccc2O1,inactive
2,C[C@@H]1CN([C@H](C)CO)C(=O)Cc2cc(NS(=O)(=O)c3cn(C)cn3)ccc2O[C@@H]1CN(C)S(=O)(=O)c1ccc(F)cc1,inactive
3,C[C@@H]1CCCCO[C@H](CN(C)Cc2ccc(Cl)c(Cl)c2)[C@@H](C)CN([C@@H](C)CO)C(=O)c2cc(NC(=O)NC3CCCCC3)ccc2O1,active
4,C=CCNC(=O)[C@@H]1[C@H]2C(=O)O[C@H](c3ccccc3)[C@H](c3ccccc3)N2[C@H](c2ccccc2OCCO)[C@@]12C(=O)Nc1ccc(C#CC3=CCCCC3)cc12,active
5,C[C@H](CO)N1C[C@H](C)[C@@H](CN(C)C(=O)CCCN(C)C)OCc2cn(nn2)CCCC1=O,inactive
6,C[C@@H]1CN([C@H](C)CO)C(=O)c2cccc(NC(=O)Nc3ccccc3)c2O[C@@H]1CN(C)Cc1ccc(Oc2ccccc2)cc1,inactive
7,C[C@H]1CCCCO[C@H](CN(C)C(=O)Nc2ccc(C(F)(F)F)cc2)[C@@H](C)CN([C@@H](C)CO)C(=O)c2cc(NS(C)(=O)=O)ccc2O1,inactive
8,C[C@H](CO)N1C[C@H](C)[C@H](CN(C)Cc2ccc(Oc3ccccc3)cc2)Oc2ccc(NS(=O)(=O)c3ccc(F)cc3)cc2CC1=O,active
9,CC1=C(C(=O)OCCN(Cc2ccccc2)c2ccccc2)[C@H](c2cccc([N+](=O)[O-])c2)C(P2(=O)OCC(C)(C)CO2)=C(C)N1,inactive
10,C[C@@H]1CN([C@@H](C)CO)C(=O)Cc2cc(NS(=O)(=O)c3ccccc3)ccc2O[C@H]1CN(C)Cc1ccc(Cl)c(Cl)c1,active
11,C[C@H]1CN([C@@H](C)CO)C(=O)c2cccc(NC(=O)Nc3ccc(C(F)(F)F)cc3)c2O[C@@H]1CN(C)Cc1ccc(-c2ccccc2)cc1,inactive
12,CC(=O)N[C@H](Cc1ccc2ccccc2c1)C(=O)N[C@H](Cc1ccc(Cl)cc1)C(=O)N[C@H](Cc1cccnc1)C(=O)N[C@@H](CO)C(=O)N(C)[C@@H](Cc1ccc(O)cc1)C(=O)N[C@H](CC(N)=O)C(=O)N[C@@H](CC(C)C)C(=O)N[C@@H](CCCCNC(C)C)C(=O)N1CCC[C@H]1C(=O)N[C@H](C)C(N)=O,inactive
13,C[C@@H]1CN([C@H](C)CO)C(=O)c2cc(C#Cc3ccccc3F)cnc2O[C@H]1CN(C)C(=O)c1ccc2c(c1)OCO2,inactive
14,C[C@@H]1CN([C@@H](C)CO)C(=O)c2cc(NC(=O)Nc3ccc(C(F)(F)F)cc3)ccc2O[C@@H]1CN(C)Cc1ccccc1,active
15,O=C(N[C@H]1C=C[C@H](CC(=O)N2CCOCC2)O[C@H]1CO)c1ccccn1,inactive
16,C[C@H]1CN([C@@H](C)CO)C(=O)Cc2cc(NS(=O)(=O)c3cccs3)ccc2O[C@@H]1CN(C)S(=O)(=O)c1cccs1,inactive
17,COc1ccc(S(=O)(=O)N(C)C[C@@H]2Oc3ccc(NC(=O)NC(C)C)cc3CC(=O)N([C@H](C)CO)C[C@@H]2C)cc1,inactive
18,NNCCc1ccccc1,inactive
19,C[C@@H]1CN([C@@H](C)CO)C(=O)Cc2cc(NS(=O)(=O)c3ccc(F)cc3)ccc2O[C@H]1CN(C)S(=O)(=O)c1cn(C)cn1,inactive
20,C[C@H](CO)N1C[C@H](C)[C@H](CN(C)Cc2ccc(C(F)(F)F)cc2)Oc2ccc(NC(=O)Nc3ccc4c(c3)OCO4)cc2C1=O,inactive
21,C[C@@H]1CN([C@@H](C)CO)C(=O)CCCn2nncc2CO[C@H]1CN(C)C(=O)Nc1cccc(Oc2ccccn2)c1,inactive

row,Compound,cytotoxicity call
1,O=C(C[C@@H]1CC=CC[C@H](NC(=O)OCC2c3ccccc3-c3ccccc32)C(=O)O[C@@H](c2ccccc2)CNC1=O)N[C@@H](CO)Cc1ccccc1,active
2,C[C@H](CO)N1C[C@H](C)[C@@H](CN(C)C(=O)C2CCCCC2)OCCCC[C@H](C)Oc2ccc(NC(=O)Cc3ccccc3)cc2C1=O,inactive
3,Cc1ccccc1-c1ccc2c(c1)O[C@H](CN(C)C(=O)Nc1ccc(C(F)(F)F)cc1)[C@H](C)CN([C@@H](C)CO)S2(=O)=O,inactive
4,Cc1cc(C(=O)O)cc(S(N)(=O)=O)c1,inactive
5,O=C(N[C@H]1CC[C@H](CC(=O)N2CCOCC2)O[C@H]1CO)c1ccc2c(c1)OCO2,inactive
6,C[C@H](CO)N1C[C@H](C)[C@H](CN(C)CC2CCCCC2)Oc2c(NC(=O)Nc3ccc(C(F)(F)F)cc3)cccc2C1=O,inactive
7,COCCOC(=O)C1=C(C)NC(C)=C(C(=O)OC(C)C)C1c1cccc([N+](=O)[O-])c1 (stereo not drawn),inactive
8,C[C@H](CO)N1C[C@H](C)[C@@H](CN(C)C(=O)Nc2ccccc2)Oc2ccc(NC(=O)Nc3ccc(C(F)(F)F)cc3)cc2C1=O,inactive
9,C[C@H](CO)N1C[C@H](C)[C@@H](CN(C)Cc2ccc(C(=O)O)cc2)Oc2c(NC(=O)c3ccc(-c4nccs4)cc3)cccc2C1=O,inactive
10,COc1ccc2c3c(n(c2c1)C)[C@H](CO)N(C[C@]13CCN(CC1)C(=O)CN(C)C)S(=O)(=O)C,inactive
11,COc1ccc(NC(=O)Nc2cccc3c2O[C@@H](CN(C)CC2CCCCC2)[C@H](C)CN([C@@H](C)CO)C3=O)cc1,inactive
12,COc1ccccc1N1CCN(CC(O)COc2cccc3ccccc23)CC1 (stereo not drawn),inactive
13,COc1ccc(CN(C)C[C@@H]2OCCCC[C@H](C)Oc3ccc(NC(=O)Nc4cccc5ccccc45)cc3C(=O)N([C@@H](C)CO)C[C@H]2C)cc1,active
14,C[C@H](CO)N1C[C@H](C)[C@H](CN(C)Cc2ccccc2C(F)(F)F)OCc2ccccc2-c2ccccc2C1=O,active
15,COc1cc2c(cc1OC)CN(C(=O)[C@H]1[C@@H]3C(=O)O[C@@H](c4ccccc4)[C@@H](c4ccccc4)N3[C@@H](c3ccc(O)cc3)[C@]13C(=O)Nc1ccccc13)CC2,inactive
16,CC(C)=C[C@H]1[C@@H](c2nc3cc(Br)ccc3o2)C1(C)C,inactive
17,C[C@@H]1CN([C@@H](C)CO)C(=O)Cc2cc(NS(=O)(=O)c3cccs3)ccc2O[C@@H]1CN(C)Cc1ccc(-c2ccccc2)cc1,inactive
18,O=C1CN(S(=O)(=O)Cc2ccccc2)C[C@@H]2[C@@H](c3ccc(C#Cc4ccc(F)cc4)cc3)[C@H](CO)N12,inactive
19,Nc1ccccc1CO,inactive
20,C[C@@H]1CN([C@@H](C)CO)C(=O)c2cc(NC(=O)CCN3CCOCC3)ccc2O[C@@H]1CN(C)CC1CC1,inactive
21,COc1ccc(NC(=O)N(C)C[C@@H]2OCCCC[C@H](C)Oc3ccc(NC(=O)Nc4ccc(F)cc4)cc3C(=O)N([C@H](C)CO)C[C@@H]2C)cc1,inactive

row,Compound,cytotoxicity call
1,C[C@H]1CN([C@@H](C)CO)C(=O)Cc2cc(NC(=O)Cc3ccccc3)ccc2O[C@H]1CN(C)C(=O)Nc1cccc2ccccc12,inactive
2,Cc1ccc(-c2nn[nH]n2)n1C,inactive
3,C[C@@H]1CCCCO[C@@H](CN(C)Cc2ccc3c(c2)OCO3)[C@@H](C)CN([C@@H](C)CO)C(=O)c2cc(NC(=O)Nc3ccc(C(F)(F)F)cc3)ccc2O1,active
4,C[C@@H]1CN([C@@H](C)CO)C(=O)Cc2cc(NC(=O)Nc3ccc(C(F)(F)F)cc3)ccc2O[C@@H]1CN(C)Cc1ccc(Cl)c(Cl)c1,active
5,Cc1ccc(S(=O)(=O)N(C)C[C@@H]2Oc3ccc(NC(=O)Nc4ccc(C(F)(F)F)cc4)cc3CC(=O)N([C@H](C)CO)C[C@@H]2C)cc1,active
6,Nc1nnc(CC(=O)O)[nH]1,inactive
7,C[C@H](CO)N1C[C@H](C)[C@@H](CN(C)S(=O)(=O)c2cn(C)cn2)Oc2ccc(NC(=O)C3CCCCC3)cc2CC1=O,inactive
8,C=CCC[C@H](Cc1ccc(F)cc1)C(=O)O[C@H](CNC(=O)[C@@H](CC=C)CC(=O)N[C@@H](CO)Cc1ccccc1)c1ccccc1,inactive
9,Cn1c(Nc2ccc(C(F)(F)F)cc2)nc2cc(Oc3ccnc(-c4ncc(C(F)(F)F)[nH]4)c3)ccc21,active
10,C[C@H](CO)N1C[C@H](C)[C@H](CN(C)C(=O)Cc2ccccc2)OCCCC[C@H](C)Oc2ccc(NC(=O)Nc3ccc(C(F)(F)F)cc3)cc2C1=O,inactive
11,C[C@@H]1CN([C@@H](C)CO)C(=O)c2cc(NC(=O)Nc3ccc(C(F)(F)F)cc3)ccc2O[C@@H](C)CCCCO[C@H]1CN(C)S(=O)(=O)c1cn(C)cn1,inactive
12,Cc1cccc(NC(=O)Nc2ccc3c(c2)C(=O)N(C)[C@@H]2CC[C@H](CC(=O)NCc4ccccc4Cl)O[C@@H]2CO3)c1,inactive
13,Cc1ccc(Oc2nnc(-c3cccs3)c3ccccc23)cc1,inactive
14,C[C@H]1CN([C@@H](C)CO)C(=O)c2cccc(NC(=O)Nc3ccc(C(F)(F)F)cc3)c2O[C@@H]1CN(C)C(=O)Nc1ccc(C(F)(F)F)cc1,active
15,NCc1cn(Cc2ccc(Cl)c(Cl)c2)cn1,inactive
16,C[C@H]1CN([C@@H](C)CO)C(=O)c2cc(NC(=O)Nc3ccc(C(F)(F)F)cc3)ccc2O[C@@H]1CN(C)Cc1ccc(Cl)c(Cl)c1,inactive
17,COc1ccc(NC(=O)Nc2ccc3c(c2)CC(=O)N([C@H](C)CO)C[C@@H](C)[C@@H](CN(C)Cc2ccc(C(F)(F)F)cc2)O3)cc1,active
18,C[C@@H]1CN([C@H](C)CO)C(=O)c2cc(/C=C/c3ccccc3)cnc2O[C@H]1CN(C)C(=O)c1cnccn1,inactive
19,Cc1noc(C)c1NC(=O)N(C)C[C@@H]1OCCCC[C@@H](C)Oc2ccc(NC(=O)Nc3ccccc3)cc2C(=O)N([C@@H](C)CO)C[C@@H]1C,inactive
20,C[C@H]1CN([C@@H](C)CO)C(=O)c2cccc(NC(=O)c3ccncc3)c2O[C@H]1CN(C)C(=O)Nc1ccc2c(c1)OCO2,inactive
